Measured values as given in ChEMBL document CHEMBL3988442, “University of Dundee, Small-Polar-MMV Screening Library” (2021).
For some assays here: Measured potencies and affinities stand elsewhere.

What was measured:
Design in all cases: scale not given: direction of the effect not stated beside the values
[1] = target: Protein translocase subunit SecA (Escherichia coli (strain K12)) (UniProt P10408); test: Assay to Identify E. coli SecA ATPase Inhibitors; type: functional; details: 30 µM
[2] = target: T1, Ubiquitin-activating enzyme e1, putative (Leishmania donovani (strain BPK282A1)) (UniProt E9BSI1); test: Leishmania donovani Ubiquitin Activating Enzyme (LdE1); type: functional; details: 30 µM
T1 sequence (whole entry): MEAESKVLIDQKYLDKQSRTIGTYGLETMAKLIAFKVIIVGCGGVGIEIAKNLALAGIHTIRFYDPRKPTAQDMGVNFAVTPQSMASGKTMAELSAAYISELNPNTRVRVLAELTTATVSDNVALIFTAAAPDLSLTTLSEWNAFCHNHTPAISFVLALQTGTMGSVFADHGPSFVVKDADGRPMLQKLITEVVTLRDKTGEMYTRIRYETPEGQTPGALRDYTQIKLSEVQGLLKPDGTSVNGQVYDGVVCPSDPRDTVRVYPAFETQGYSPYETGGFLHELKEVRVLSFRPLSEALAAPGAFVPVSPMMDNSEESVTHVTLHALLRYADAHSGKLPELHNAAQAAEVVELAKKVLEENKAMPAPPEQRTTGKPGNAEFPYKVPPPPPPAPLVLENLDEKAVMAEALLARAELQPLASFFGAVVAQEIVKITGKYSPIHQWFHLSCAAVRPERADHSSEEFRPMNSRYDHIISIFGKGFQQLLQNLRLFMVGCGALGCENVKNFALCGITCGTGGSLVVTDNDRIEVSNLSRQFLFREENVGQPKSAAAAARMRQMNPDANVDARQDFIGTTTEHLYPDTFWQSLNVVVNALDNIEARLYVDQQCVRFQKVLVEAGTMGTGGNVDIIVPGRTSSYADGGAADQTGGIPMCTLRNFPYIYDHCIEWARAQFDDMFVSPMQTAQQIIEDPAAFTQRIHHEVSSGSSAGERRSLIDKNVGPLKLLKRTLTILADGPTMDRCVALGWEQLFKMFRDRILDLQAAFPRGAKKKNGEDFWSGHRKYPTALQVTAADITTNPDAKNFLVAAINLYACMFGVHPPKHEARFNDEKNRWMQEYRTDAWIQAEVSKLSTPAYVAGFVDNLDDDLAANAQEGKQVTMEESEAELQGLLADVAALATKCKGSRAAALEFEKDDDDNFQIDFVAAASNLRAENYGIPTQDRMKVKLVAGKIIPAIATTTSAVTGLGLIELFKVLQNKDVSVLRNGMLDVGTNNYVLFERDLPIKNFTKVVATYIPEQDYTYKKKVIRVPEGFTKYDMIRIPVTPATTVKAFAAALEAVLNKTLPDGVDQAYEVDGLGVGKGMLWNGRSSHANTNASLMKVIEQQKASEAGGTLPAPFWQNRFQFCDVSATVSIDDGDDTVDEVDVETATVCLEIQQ

[3] = target: AMP-activated protein kinase, AMPK (Homo sapiens) (UniProt P54646+O43741+P54619+Q9UGJ0+Q9Y478+Q13131+Q9UGI9); test: AMP-dependent Kinase enzyme assay. An in vitro enzyme assay that detects ADP turnover that is directly proportional to AMPK activity. This uses naive AMPK that is activated during the assay with MK-8722; type: functional; details: 30 µM
[4] = target: Sialic acid-binding Ig-like lectin 9 (Homo sapiens) (UniProt Q9Y336); test: Hs-Siglec9 ALPHAscreen SOP 20170721; details: 10 µM
Sialic acid-binding Ig-like lectin 9 (Homo sapiens), sequence (Q9Y336 whole entry): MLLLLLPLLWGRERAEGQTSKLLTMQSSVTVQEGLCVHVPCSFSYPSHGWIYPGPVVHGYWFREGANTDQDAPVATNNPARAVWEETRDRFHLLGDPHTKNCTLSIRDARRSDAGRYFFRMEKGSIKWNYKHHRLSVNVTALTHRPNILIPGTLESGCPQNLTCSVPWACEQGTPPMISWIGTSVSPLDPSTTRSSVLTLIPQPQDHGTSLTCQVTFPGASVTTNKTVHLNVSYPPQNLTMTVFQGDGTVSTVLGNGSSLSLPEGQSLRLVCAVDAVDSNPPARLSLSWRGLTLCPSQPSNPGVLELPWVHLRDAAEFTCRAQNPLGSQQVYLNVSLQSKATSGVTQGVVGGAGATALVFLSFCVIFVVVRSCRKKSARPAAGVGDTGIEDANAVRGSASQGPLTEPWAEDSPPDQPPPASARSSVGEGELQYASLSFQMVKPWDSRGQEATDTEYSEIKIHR

Trypanosoma cruzi = test: Trypanosoma cruzi phosphomannomutase and mannose-1-phosphate guanylyltransferase assay; type: functional; details: 10 µM
[5] = target: T2, Arginase-2, mitochondrial (Homo sapiens) (UniProt P78540); test: in vitro enzyme assay to detect the production of urea directly proportional to the activity of Arginase II; type: functional; details: 33.3 µM; further: in the data most compounds retested in dose-response had high values
T2 sequence (whole entry): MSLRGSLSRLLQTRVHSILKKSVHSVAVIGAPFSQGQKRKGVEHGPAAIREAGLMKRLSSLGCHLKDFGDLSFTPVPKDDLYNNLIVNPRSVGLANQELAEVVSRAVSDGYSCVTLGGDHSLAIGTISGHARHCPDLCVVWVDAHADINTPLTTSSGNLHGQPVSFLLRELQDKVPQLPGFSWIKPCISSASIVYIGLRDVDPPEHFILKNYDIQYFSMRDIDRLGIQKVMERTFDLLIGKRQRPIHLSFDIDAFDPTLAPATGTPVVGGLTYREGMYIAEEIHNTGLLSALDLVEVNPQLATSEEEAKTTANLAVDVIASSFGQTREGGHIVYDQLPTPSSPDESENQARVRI

[6] = target: T3, Proteasome subunit beta (Trypanosoma cruzi) (UniProt O96673); test: Trypanosoma cruzi proteasome chymotrypsin-like activity (TcProtChymo) assay.; further: in the data most compounds retested in dose-response had high values; type: functional; details: 9.37 µM
T3 sequence (whole entry): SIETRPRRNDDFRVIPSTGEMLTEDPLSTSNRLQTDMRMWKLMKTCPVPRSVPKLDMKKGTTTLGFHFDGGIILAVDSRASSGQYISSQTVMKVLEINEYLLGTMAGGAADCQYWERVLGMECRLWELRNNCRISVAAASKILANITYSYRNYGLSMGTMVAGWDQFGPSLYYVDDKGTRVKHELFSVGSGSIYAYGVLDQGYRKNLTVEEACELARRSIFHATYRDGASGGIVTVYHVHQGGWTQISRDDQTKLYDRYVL

Homo sapiens = organism: Homo sapiens; test: To identify inhibition of the IFN signalling (Jak-Stat) pathway via expression of an eGFP reporter gene under the control of an IFN-stimulated response element (ISRE) containing MxA promoter.; type: functional; details: 30 µM
[7] = target: T4, Tyrosyl-tRNA synthetase, putative (Trypanosoma cruzi (strain CL Brener)) (UniProt Q4DSP6); test: Trypanosoma cruzi tyrosyl tRNA synthetase (TcYRS) _High Tyrosine SOP; type: functional; details: 30 µM; further: in the data most compounds retested in dose-response had high values
T4 sequence (whole entry): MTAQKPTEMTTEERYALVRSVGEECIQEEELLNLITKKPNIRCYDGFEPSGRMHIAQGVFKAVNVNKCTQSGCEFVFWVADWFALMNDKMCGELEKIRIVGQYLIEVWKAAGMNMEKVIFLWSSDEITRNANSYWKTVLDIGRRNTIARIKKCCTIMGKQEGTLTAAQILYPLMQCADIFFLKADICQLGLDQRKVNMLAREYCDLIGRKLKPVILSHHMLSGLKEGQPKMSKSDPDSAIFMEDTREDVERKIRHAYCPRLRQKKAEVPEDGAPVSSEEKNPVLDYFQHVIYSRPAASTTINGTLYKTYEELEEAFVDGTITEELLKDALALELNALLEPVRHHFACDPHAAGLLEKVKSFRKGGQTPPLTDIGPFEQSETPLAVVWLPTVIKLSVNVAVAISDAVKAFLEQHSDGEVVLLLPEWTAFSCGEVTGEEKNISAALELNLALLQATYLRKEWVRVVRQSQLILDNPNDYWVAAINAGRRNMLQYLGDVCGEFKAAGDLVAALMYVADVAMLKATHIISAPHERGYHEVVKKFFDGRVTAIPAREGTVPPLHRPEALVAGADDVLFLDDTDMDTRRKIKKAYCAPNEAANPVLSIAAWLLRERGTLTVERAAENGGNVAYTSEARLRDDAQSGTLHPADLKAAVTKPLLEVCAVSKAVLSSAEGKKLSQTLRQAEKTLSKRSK

[8] = target: T4, Tyrosyl-tRNA synthetase, putative (Trypanosoma cruzi (strain CL Brener)); test: Trypanosoma cruzi tyrosyl tRNA synthetase (TcYRS) SOP; type: functional; details: 30 µM
[9] = target: Chromo domain-containing protein 1 (Saccharomyces cerevisiae (strain ATCC 204508 / S288c) (Baker's yeast)) (UniProt P32657); test: ScCHD-1 Enzyme Inhibition Assay; type: functional; details: 30 µM; further: in the data most compounds retested in dose-response had high values
Chromo domain-containing protein 1 (Saccharomyces cerevisiae (strain ATCC 204508 / S288c) (Baker's yeast)), sequence (P32657 whole entry, the tested form may be a part): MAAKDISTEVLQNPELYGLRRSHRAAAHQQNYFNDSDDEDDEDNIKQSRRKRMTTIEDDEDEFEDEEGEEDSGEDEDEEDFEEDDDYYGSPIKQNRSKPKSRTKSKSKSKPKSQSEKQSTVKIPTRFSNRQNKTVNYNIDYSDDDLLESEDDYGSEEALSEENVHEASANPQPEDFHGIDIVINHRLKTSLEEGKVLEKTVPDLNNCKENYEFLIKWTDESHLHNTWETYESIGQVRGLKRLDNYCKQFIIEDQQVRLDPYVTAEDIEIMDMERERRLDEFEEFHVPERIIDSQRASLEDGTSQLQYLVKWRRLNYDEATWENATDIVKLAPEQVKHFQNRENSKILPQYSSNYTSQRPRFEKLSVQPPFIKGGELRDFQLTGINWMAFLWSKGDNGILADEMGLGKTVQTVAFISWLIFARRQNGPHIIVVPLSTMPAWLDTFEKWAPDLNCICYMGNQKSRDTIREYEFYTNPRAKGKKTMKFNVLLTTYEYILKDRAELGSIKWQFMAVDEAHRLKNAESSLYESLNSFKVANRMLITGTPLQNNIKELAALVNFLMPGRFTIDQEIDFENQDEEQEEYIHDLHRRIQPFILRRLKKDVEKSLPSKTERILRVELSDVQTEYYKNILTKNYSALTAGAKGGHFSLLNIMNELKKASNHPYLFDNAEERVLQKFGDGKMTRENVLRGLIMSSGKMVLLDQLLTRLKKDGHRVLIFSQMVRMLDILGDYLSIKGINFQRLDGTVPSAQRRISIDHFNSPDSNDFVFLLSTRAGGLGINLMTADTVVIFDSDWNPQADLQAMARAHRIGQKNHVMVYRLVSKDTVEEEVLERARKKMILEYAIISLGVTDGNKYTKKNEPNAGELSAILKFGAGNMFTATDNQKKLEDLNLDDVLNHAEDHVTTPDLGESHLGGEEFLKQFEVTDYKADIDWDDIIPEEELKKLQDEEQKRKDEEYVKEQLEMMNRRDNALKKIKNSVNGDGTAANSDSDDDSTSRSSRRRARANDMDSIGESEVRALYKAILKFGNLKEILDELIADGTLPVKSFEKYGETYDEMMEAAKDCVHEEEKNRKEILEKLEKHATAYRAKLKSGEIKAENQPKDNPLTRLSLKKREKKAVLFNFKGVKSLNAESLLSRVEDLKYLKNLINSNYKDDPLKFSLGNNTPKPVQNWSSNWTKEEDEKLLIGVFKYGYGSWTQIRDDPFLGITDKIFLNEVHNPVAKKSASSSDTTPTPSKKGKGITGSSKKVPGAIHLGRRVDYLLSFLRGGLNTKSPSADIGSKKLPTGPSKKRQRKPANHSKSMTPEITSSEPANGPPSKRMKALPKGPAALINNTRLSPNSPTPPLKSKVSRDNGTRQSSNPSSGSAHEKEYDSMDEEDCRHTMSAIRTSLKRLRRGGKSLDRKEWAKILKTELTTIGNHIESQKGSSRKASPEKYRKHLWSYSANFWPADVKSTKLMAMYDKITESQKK

Protein translocase subunit SecA (Escherichia coli (strain K12)), sequence (P10408 whole entry): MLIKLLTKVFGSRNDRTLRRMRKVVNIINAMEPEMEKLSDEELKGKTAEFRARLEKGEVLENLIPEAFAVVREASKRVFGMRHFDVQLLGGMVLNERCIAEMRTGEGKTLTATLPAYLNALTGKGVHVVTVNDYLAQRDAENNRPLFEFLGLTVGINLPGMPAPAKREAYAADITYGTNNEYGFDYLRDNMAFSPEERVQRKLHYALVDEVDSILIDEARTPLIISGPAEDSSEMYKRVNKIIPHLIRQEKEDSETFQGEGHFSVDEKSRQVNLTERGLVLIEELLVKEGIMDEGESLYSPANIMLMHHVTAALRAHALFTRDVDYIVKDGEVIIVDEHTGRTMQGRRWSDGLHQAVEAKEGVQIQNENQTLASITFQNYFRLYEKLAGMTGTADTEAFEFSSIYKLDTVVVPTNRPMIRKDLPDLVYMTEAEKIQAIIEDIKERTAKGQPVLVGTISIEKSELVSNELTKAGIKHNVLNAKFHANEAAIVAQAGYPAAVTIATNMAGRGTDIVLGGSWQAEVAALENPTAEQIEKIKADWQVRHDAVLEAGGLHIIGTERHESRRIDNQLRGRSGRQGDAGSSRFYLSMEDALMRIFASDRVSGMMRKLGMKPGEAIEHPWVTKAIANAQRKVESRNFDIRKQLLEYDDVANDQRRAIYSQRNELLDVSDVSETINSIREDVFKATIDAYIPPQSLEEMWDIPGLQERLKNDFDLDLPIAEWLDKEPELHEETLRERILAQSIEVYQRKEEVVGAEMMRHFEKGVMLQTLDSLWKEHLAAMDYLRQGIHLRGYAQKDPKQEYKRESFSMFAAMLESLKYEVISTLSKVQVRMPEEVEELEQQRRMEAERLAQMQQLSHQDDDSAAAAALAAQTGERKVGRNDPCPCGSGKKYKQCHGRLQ

SMILES | Percent Effect [1] [%] | Percent Effect [2] [%] | Percent Effect [3] [%] | Percent Effect [4] [%] | Percent Effect (Trypanosoma cruzi) [%] | Percent Effect [5] [%] | Percent Effect [6] [%] | Percent Effect (Homo sapiens) [%] | Percent Effect [7] [%] | Percent Effect [8] [%] | Percent Effect [9] [%]
c1ncn(CC2CCCN(Cc3nc(C4CC4)no3)C2)n1 (stereo not given) | -5.67 | 10.1 | -7.43 | 8.58 | 8.59 | -4.56 | -3.36 | -5.79 | 6.4 | 13.9 | -1.7
O=C(NCCc1cccc(F)c1)NCC(O)c1cccc(F)c1 (stereo not given) | -2.56 | 5.41 | 4.6 | 6.95 | 1.04 | 1.6 | 7.93 | 10.8 | 8.37 | 23.5 | -3.01
COC(=O)CCC(=O)N1CCC2(CN(Cc3cccc(F)c3)C2)C1 | -1.57 | 0 | 35.4 | 0.909 | 1.54 | -52.5 | 1.71 | -9.09 | -2.08 | -2.5 | -1.45
O=C(CCOc1ccccc1)N1CCC(Nc2cccnn2)CC1 | -6.73 | 13.2 | -7.1 | 16.8 | 2.15 | -0.719 | 5.5 | 8.93 | 6.4 | 18.5 | -5.39
Cc1cc(CN2CCOCS2(=O)=O)ccc1F | 2.12 | 5.41 | -2.01 | 3.16 | -5.21 | 4.29 | 16.4 | 9.21 | 4.76 | 4.88 | -2.56
O=C(NC1CC1)[C@@H]1CCO[C@@H]2CCN(Cc3ccsc3)C[C@H]21 | -3.17 | -8.11 | 8.56 | 0.445 | -5.38 | 3.5 | 17.5 | 3.93 | 0 | 0 | 7.56
COc1ccc(Br)c(C(=O)NCCNc2ccc(C(F)(F)F)cn2)c1 | 0.559 | 18.2 | 8.45 | -0.542 | -1.08 | 0.21 | 10.9 | -7.76 | 11.4 | 25.9 | -25.7
O=C(NCC1CCS(=O)(=O)C1)c1sccc1-c1ccc(F)cc1 (stereo not given) | -4.74 | -54 | -1.29 | 24.1 | 8.5 | 4.71 | 13.3 | 4.09 | 4.3 | 18.5 | 0.115
Cc1cccc(-c2nc(CN3CCCCC3Cn3cncn3)no2)c1 (stereo not given) | -1.65 | -5.26 | 5.98 | 4.13 | 3.19 | 3.45 | 2.34 | -0.995 | 7.35 | 0 | 6.07
CN(C)c1cc(C(=O)NCCc2n[nH]c(=O)[nH]2)ccn1 | -2.65 | 2.63 | 5.52 | 7.32 | -0.487 | 4.73 | 7.38 | 5.92 | 3.19 | 5.2 | -2.56
